Measurements as given in PubChem BioAssay.
Calls of active or inactive are those of the source. Unless noted, the rule behind the calls is not given here.

Legend:
[1] = compounds binding Alexa647 anti-His antibody – biochemical, small-molecule microarray, 635 nm fluorescence, artefact control for SMM control protein annotation, primary screen (AID 1128); settings: higher = more signal;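 note: score merges feature fluorescence with signal-to-noise for each printed compound spot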
[2] = test system: Human papillomavirus type 1a E7 protein (residues 1-88); test: HPV1a E7 small-molecule binders, primary screen, biochemical, small-molecule microarray, residues 1-88, 635 nm (AID 1129); settings: small-molecule microarray binding, fluorescence 635 nm; higher = more signal
[3] = biological target: Focal adhesion kinase 1 (Homo sapiens) (UniProt Q05397); test: PTK2 protein binding on printed compound slides – biochemical, small-molecule microarray, 635/667 nm fluorescence, BSA, DTT, primary screen (AID 1130); settings: 635 nm fluorescence, higher = more signal;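 note: composite of spot emission at 667 nm and signal to noise over triplicate slides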
Chain of Focal adhesion kinase 1 (Homo sapiens) (Q05397 whole entry, looked up): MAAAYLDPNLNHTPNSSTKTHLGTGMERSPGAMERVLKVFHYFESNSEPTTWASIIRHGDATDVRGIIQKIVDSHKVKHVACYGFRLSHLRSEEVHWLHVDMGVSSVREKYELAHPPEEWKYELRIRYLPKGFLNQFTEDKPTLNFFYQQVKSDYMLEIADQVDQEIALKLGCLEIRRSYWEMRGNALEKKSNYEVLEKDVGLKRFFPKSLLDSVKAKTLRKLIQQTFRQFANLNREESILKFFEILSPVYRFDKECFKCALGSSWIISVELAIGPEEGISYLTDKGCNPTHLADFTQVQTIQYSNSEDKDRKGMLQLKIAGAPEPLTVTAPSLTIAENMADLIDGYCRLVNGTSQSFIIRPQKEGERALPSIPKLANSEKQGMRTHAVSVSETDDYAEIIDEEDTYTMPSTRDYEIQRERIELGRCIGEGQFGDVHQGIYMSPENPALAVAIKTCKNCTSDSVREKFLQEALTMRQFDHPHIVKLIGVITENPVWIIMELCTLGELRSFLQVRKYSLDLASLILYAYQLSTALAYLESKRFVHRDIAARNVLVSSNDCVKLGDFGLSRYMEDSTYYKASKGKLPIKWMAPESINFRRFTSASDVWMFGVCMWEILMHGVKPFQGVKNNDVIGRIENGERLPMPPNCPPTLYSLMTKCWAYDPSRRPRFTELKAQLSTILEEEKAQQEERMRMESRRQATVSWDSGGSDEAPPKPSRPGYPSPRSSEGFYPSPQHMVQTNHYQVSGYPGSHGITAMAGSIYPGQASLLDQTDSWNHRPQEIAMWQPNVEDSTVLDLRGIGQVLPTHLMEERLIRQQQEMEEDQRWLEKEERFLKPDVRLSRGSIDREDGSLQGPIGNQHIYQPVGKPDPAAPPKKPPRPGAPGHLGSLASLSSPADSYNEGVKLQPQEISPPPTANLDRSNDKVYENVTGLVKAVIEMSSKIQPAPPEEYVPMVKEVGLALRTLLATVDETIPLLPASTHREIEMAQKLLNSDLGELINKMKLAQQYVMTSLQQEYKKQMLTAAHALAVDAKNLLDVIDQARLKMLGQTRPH

[4] = test system: Fibrinogen (Alexa647-labelled); test: Alexa647-fibrinogen binding to printed small molecules – biochemical, small-molecule microarray, 635/667 nm fluorescence, artefact control for SMM control-protein annotation, profiling panel (AID 1131); settings: fibrinogen-A647 binding fluorescence, higher = more signal;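 note: z-score merges 667 nm fluorescence with per-spot signal-to-noise over triplicate slides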
[5] = biological target: Follistatin (Homo sapiens) (UniProt P19883); test: FST protein binding to printed compounds – biochemical, small-molecule microarray, 635/667 nm fluorescence, primary screen (AID 1132); settings: 635 nm fluorescence, higher = more signal
Chain of Follistatin (Homo sapiens) (P19883 whole entry, looked up): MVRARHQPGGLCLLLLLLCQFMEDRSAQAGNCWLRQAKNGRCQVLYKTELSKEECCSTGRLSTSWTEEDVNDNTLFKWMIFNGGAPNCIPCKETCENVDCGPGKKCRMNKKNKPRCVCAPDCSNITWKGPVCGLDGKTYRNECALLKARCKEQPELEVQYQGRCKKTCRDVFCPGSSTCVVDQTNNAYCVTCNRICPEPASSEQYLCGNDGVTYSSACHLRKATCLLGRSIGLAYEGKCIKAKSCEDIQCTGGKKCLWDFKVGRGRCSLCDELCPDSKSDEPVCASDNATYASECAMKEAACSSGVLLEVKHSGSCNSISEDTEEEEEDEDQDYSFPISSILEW

[6] = biological target: Fibroblast growth factor 2 (Homo sapiens) (UniProt P09038); test: basic fibroblast growth factor binding to printed compounds – biochemical, small-molecule microarray, 635/667 nm fluorescence, primary screen (AID 1133); settings: FGF2, fluorescence 635/667, higher = more signal
Chain of Fibroblast growth factor 2 (Homo sapiens) (P09038 whole entry, looked up): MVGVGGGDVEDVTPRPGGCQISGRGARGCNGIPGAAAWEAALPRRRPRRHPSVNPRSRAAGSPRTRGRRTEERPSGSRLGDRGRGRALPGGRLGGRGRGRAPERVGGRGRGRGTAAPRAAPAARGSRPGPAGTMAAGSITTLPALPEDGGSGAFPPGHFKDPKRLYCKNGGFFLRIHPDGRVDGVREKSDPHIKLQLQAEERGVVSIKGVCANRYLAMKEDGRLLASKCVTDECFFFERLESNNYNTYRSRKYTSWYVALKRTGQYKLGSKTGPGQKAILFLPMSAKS

[7] = JC-1 mitochondrial potential readout, lung cancer cells – cell-based, A549, JC-1 fluorescence, basal, 24 h, 100 nL, profiling panel (AID 1138); settings: higher = more signal;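 note: A549 lung adenocarcinoma cells under basal conditions with no added stimulus; test concentration not given here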
Lefty1 = Lefty1 protein binding to printed compounds – biochemical, small-molecule microarray, 635/667 nm fluorescence, primary screen (AID 1139); settings: fluorescence 635/667, higher = more signal
[8] = test system: wheat germ agglutinin (Triticum aestivum), Alexa647-labelled; test: Alexa647-WGA lectin binding to printed small molecules – biochemical, small-molecule microarray, 635/667 nm fluorescence, artefact control for SMM control-protein annotation, profiling panel (AID 1140); settings: WGA-A647 binding, 635 nm fluorescence, higher = more signal;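 note: score merges 667 nm feature emission with signal to noise over triplicate slides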
[9] = biological target: Luciferin 4-monooxygenase (Photinus pyralis) (UniProt P08659); test: inhibition of purified Photinus pyralis luciferase – biochemical, luminescence, purified enzyme, 2006 set, primary screen (AID 1141); settings: purified firefly luciferase, SteadyGlo luminescence, 30 min; higher = more signal, called active from +8 up or from −8 down;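 note: cell-free assay with purified firefly luciferase at 100 ng per well in PBS; test concentration not given here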
Chain of Luciferin 4-monooxygenase (Photinus pyralis) (P08659 whole entry, looked up): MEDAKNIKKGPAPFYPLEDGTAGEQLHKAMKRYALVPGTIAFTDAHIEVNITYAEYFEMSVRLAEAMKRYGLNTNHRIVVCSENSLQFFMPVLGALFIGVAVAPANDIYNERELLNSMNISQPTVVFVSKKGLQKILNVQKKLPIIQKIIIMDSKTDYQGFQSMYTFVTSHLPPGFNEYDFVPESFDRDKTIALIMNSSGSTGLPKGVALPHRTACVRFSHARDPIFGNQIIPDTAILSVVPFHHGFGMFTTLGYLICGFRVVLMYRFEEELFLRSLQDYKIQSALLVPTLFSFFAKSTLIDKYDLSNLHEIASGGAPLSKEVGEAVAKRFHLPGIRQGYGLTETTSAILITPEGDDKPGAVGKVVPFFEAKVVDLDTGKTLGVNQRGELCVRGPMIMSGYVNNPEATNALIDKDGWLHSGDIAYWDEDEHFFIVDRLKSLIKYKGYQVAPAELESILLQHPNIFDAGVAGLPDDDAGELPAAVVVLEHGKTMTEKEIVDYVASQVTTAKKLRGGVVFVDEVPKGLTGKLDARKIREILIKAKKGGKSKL

[10] = test system: Wnt5a (protein binding on small-molecule microarray); test: small molecules binding Wnt5a protein – biophysical, small-molecule microarray, 635/667 nm fluorescence, primary screen (AID 1142); settings: 635 nm fluorescence, higher = more signal;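 note: fluorescence read at 667 nm with signal to noise per printed feature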
[11] = ATP-based viability of Huh7 replicon cells – cell-based, CellTiter-Glo luminescence, basal, 48 h, cytotoxicity control for HCV replication inhibitor project, primary screen (AID 1143); settings: higher = more signal, called active from +8 up or from −8 down;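 note: Huh7 hepatoma cells carrying a hepatitis C replication reporter with no stimulus; test concentration not given here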
[12] = Pseudomonas biofilm growth suppression – PAO1 strain, BacTiter-Glo luminescence, LB-PBS, primary screen (AID 1144); settings: P. aeruginosa PAO1 biofilm, 12 h, higher = more signal
[13] = basal CRE-LacZ reporter activity in PC12 – cell-based, unstimulated, primary screen (AID 1145); settings: no forskolin, luminescence, 4.5 h, higher = more signal, called active from +8 up or from −8 down
[14] = forskolin-driven CRE-LacZ activity in PC12 – cell-based, CRE-LacZ reporter, forskolin-stimulated, primary screen (AID 1146); settings: luminescence, 4.5 h, higher = more signal, called active from +8 up or from −8 down;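 note: PC12 cells with 6xCRE LacZ reporter stimulated by forskolin 10 µM; beta-galactosidase reporter signal reflecting CREB driven transcription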
[15] = biological target: Streptavidin (Streptomyces avidinii) (UniProt P22629); test: compounds binding control protein streptavidin – biophysical, small-molecule microarray, 635/667 nm fluorescence, artefact control for SMM compound annotation, primary screen (AID 1147); settings: higher = more signal;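 note: signal reflects streptavidin binding to arrayed compounds as a control protein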
Chain of Streptavidin (Streptomyces avidinii) (P22629 whole entry, looked up): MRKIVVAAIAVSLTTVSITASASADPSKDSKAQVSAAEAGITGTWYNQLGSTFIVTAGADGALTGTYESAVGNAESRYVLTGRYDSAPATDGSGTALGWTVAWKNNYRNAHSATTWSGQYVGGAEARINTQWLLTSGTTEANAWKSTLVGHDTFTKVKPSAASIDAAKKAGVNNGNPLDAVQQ

[16] = probe aInhba binding on compound microarray – biochemical, small-molecule microarray, 635/667 nm fluorescence, primary screen (AID 1148); settings: higher = more signal;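 note: score merges 667nm spot fluorescence with signal-to-noise for antibody binding to printed compounds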
Torsin-1A (Homo sapiens) [17] = biological target: Torsin-1A (Homo sapiens) (UniProt O14656); test: TOR1A wild-type binding on microarray – cell lysate, small-molecule microarray, lysate, 635/667 nm, primary screen (AID 1149); settings: COS7 hTOR1A-WT lysate, 635 nm fluorescence, higher = more signal
Chain of Torsin-1A (Homo sapiens) (O14656 whole entry, looked up): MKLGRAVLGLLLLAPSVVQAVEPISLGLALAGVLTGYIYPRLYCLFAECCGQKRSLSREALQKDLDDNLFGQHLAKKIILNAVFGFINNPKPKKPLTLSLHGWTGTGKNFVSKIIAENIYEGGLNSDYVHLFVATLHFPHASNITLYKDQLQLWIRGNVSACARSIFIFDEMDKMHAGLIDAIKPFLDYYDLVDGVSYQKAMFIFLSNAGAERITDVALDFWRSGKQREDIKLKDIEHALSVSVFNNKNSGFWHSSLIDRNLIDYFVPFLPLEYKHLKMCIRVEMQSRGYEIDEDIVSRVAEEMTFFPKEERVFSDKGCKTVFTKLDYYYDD

Torsin-1A (Homo sapiens) [18] = biological target: Torsin-1A (Homo sapiens) (UniProt O14656); test: torsin A mutant lysate binding on microarrays – cell lysate, small-molecule microarray, COS7 lysate, 635/667 nm fluorescence, primary screen (AID 1150); settings: COS7 hTOR1A mutant lysate, 635 nm fluorescence, higher = more signal;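 note: score pools 667 nm emission and signal to noise measuring lysate protein binding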
[19] = test system: Sonic hedgehog protein (Shh); test: Sonic hedgehog microarray binding compounds – biochemical, small-molecule microarray, 635/667 nm fluorescence, primary screen (AID 1151); settings: 635 nm fluorescence, higher = more signal;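 note: Shh protein binding to compounds spotted on small-molecule microarray slides; score combines spot fluorescence intensity with signal-to-noise across triplicate slides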

SMILES | composite z-score [1] | composite z-score [2] | composite z-score [3] | composite z-score [4] | composite z-score [5] | composite z-score [6] | z-score [7] | composite z-score (Lefty1) | composite z-score [8] | z-score [9] | composite z-score [10] | z-score [11] | z-score [12] | z-score [13] | z-score [14] | composite z-score [15] | composite z-score [16] | composite z-score (Torsin-1A (Homo sapiens) [17]) | composite z-score (Torsin-1A (Homo sapiens) [18]) | composite z-score [19]
CCCCC(=C=CC[C@H](O)c1cccc(OCCO)c1)C[C@H](O)COCc1ccccc1 | -0.178 | 0.101 | 0.105 | -0.606 | 0.0306 | -0.473 | 0.396 | 0.743 | 0.435 | -0.352 (inactive) | -0.122 | -1.33 (inactive) | -0.295 (inactive) | 3.54 (inactive) | 1.04 (inactive) | 0.206 | -0.101 | 0.139 | 0.0056 | 0.508
COC(=O)[C@]1(Cc2ccccc2CN=[N+]=[N-])N=C(c2ccc(OCCCO)cc2)O[C@@H]1c1ccccc1 | 0.652 | -1.81 | -0.435 | 0.0713 | -0.562 | -0.782 | -0.0525 | -0.429 | 0.441 | -1.02 (inactive) | -0.311 | -4.69 (inactive) | 0.211 (inactive) | 4.85 (inactive) | 0.56 (inactive) | -1.05 | -0.0407 | -2.51 | -1.33 | -1.19
C=CC[C@]1(C(=O)NCC(O)CO)N=C(c2ccc(OCCCO)cc2)O[C@H]1c1ccccc1N=[N+]=[N-] (stereo not given in full) | 2.28 | 0.653 | 0.302 | 0.66 | 1.1 | 0.264 | -0.152 | -0.661 | 0.986 | -6.91 (inactive) | 0.257 | -1.4 (inactive) | -0.323 (inactive) | 1.24 (inactive) | -0.652 (inactive) | 1.4 | 0.215 | 0.16 | 1.46 | -0.723
CCC[C@@H]1C[C@@]1(CCC)[C@@H](NC(=O)c1ccco1)c1ccc(Cl)cc1 | -0.348 | -1.71 | -0.386 | -0.495 | -0.388 | -0.882 | 0.523 | -0.769 | -0.493 | -0.31 (inactive) | -0.114 | -2.99 (inactive) | 0.789 (inactive) | 0.58 (inactive) | 0.974 (inactive) | -0.489 | 0.0074 | -1.5 | -0.94 | -0.323
CCCC=C(CCC)[C@@H](NS(=O)(=O)c1cccc2cccnc12)c1ccc(C(=O)OC)cc1 | 1.4 | 0.36 | 0.542 | 0.395 | 1.31 | 0.33 | 0.0272 | 0.162 | -0.0663 | 2.48 (inactive) | 3.01 | -0.0811 (inactive) | -0.124 (inactive) | -1.13 (inactive) | 0.0608 (inactive) | 0.358 | 2.04 | 0.361 | 0.0731 | -0.187
COCCOC(=O)N1C(=O)[C@@]2(c3cc(C#Cc4ccc(OC)cc4)ccc31)[C@H](C(=O)N1CCc3cc(OC)c(OC)cc3C1)[C@H]1C(=O)O[C@H](c3ccccc3)[C@H](c3ccccc3)N1[C@@H]2c1ccc(OCCO)cc1 | 0.839 | 1.13 | 0.5 | 0.195 | 1.19 | 1.3 | -1.79 | 0.88 | 0.596 | -1.23 (inactive) | 0.4 | -0.831 (inactive) | -0.959 (inactive) | -1.27 (inactive) | -0.194 (inactive) | 0.364 | 0.124 | 0.666 | 0.528 | 1.69
Cc1ccc(S[C@]2(C(=O)NCCN3CCOCC3)CC(=O)N(C3Cc4ccccc4C3)[C@@H]2c2ccc(CO)cc2)cc1 | 1.22 | 0.0419 | 0.82 | -0.778 | -0.135 | -0.592 | 0.161 | -1.47 | -0.278 | 0.54 (inactive) | -0.2 | -0.73 (inactive) | -0.396 (inactive) | -0.152 (inactive) | 1.3 (inactive) | -0.994 | -0.125 | 0.0023 | 0.206 | -0.393
C=C(CCCC)/C(=C/C[C@@H](OC(=O)c1ccncc1)c1ccccc1OCCO)c1cc(C(=O)OC)ccc1OC | 2.82 | 1.22 | 1.38 | 0.979 | 0.549 | 0.213 | 3.24 | 0.444 | 1 | -1.76 (inactive) | 0.106 | -2.02 (inactive) | 0.0648 (inactive) | 15.6 (active) | 0.383 (inactive) | -0.36 | -0.0047 | 0.622 | 1.1 | 1.4
CC(=O)NCCCC[C@@H]1NC(=O)[C@H]2C[C@@H](C(=O)NCCCCCN)[C@@H](c3cccc(OCCO)c3)N2C1=O | 2.38 | 0.759 | 1.38 | 0.829 | 0.763 | 0.275 | 0.0821 | 0.279 | 1.1 | -0.0548 (inactive) | 0.292 | -0.532 (inactive) | 0.00194 (inactive) | -0.675 (inactive) | -1.44 (inactive) | 0.688 | -0.102 | 0.455 | 0.0709 | -0.0725
COc1ccc(C#Cc2ccc3c(c2)[C@]2(C(=O)N3)[C@H](C(=O)O)[C@H]3C(=O)O[C@H](c4ccccc4)[C@H](c4ccccc4)N3[C@@H]2c2ccc(OCCO)cc2)cc1 | 2.61 | 1.19 | 0.681 | 0.836 | 0.714 | 0.56 | -2.47 | 0.128 | 1.18 | -5.18 (inactive) | 0.356 | -0.969 (inactive) | -0.859 (inactive) | 0.272 (inactive) | 0.408 (inactive) | 1.59 | 0.399 | -0.0331 | 0.739 | 1.3
